# Experimental data reported in paper PMC10812921, “Transcriptional Coactivator BOB1 (OBF1, OCA-B) Modulates the Specificity of DNA Recognition by the POU-Domain Factors OCT1 and OCT2 in a Monomeric Configuration”.
# Assays:
# POU1 (OCT1 POU domain) = POU1 (OCT1 POU domain) (human, UniProt P14859 260-458); experiment: EMSA-SELEX-seq; no BOB1; 20 mM Tris-HCl pH 7.6, 140 mM NaCl, 10% glycerol, 0.5 mM EDTA, 0.05% Triton X-100, 0.1 mg/mL BSA, 0.1 mg/mL poly(dI-dC), 5 mM DTT, room temperature, 20 min; high values mean tight binding; conditions: protein: recombinant; dsDNA, one strand shown
# Procedure, shortened: (§1)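 With or without 28 ng coactivator protein, 30 ng of tagged POU-domain protein was combined with 300 ng of a PCR-amplified double-stranded random 35-nt library in 20 μL Tris–HCl pH 7.6 binding buffer for 20 min at RT. The protein came from E. coli BL21 and had been purified under denaturing conditions and renatured. Four rounds of cutting complex bands from native 6% PAGE, elution and PCR amplification preceded Illumina sequencing. The binding preference figure is the percentage of sequenced 8-mers matching a motif pattern.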
# POU2 (OCT2 POU domain) = target: T1, POU2 (OCT2 POU domain) (human, UniProt P09086 175-386); experiment: as above; conditions: protein: recombinant; dsDNA, one strand shown
# T1 sequence: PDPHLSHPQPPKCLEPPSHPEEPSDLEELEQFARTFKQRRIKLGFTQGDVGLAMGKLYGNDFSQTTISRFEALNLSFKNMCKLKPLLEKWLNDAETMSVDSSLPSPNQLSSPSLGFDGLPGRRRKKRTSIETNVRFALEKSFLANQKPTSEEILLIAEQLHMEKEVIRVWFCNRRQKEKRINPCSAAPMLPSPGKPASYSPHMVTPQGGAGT
# Procedure, shortened: as §1
# [1] = target: POU1 (OCT1 POU domain);BOB1 (OBF1, OCA-B) (human;human, UniProt P14859;Q16633 260-458;1-256, |); experiment: EMSA-SELEX-seq; with BOB1 (ternary complex band); 20 mM Tris-HCl pH 7.6, 140 mM NaCl, 10% glycerol, 0.5 mM EDTA, 0.05% Triton X-100, 0.1 mg/mL BSA, 0.1 mg/mL poly(dI-dC), 5 mM DTT, room temperature, 20 min; high values mean tight binding; conditions: protein: recombinant;recombinant; copies: 1;1; dsDNA, one strand shown
# Procedure, shortened: as §1
# [2] = target: T2, POU2 (OCT2 POU domain);BOB1 (OBF1, OCA-B) (human;human, UniProt P09086;Q16633 175-386;1-256, |); experiment: as above; conditions: protein: recombinant;recombinant; copies: 1;1; dsDNA, one strand shown
# T2 sequence 1: T1 sequence
# T2 sequence 2: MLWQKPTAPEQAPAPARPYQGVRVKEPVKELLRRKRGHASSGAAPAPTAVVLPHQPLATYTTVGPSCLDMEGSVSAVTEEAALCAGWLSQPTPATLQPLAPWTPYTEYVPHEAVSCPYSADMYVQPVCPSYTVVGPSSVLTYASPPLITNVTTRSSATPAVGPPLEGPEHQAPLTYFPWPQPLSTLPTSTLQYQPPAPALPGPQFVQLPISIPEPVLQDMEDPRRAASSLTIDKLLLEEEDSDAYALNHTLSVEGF
# Procedure, shortened: as §1
# Sequence of POU1 (OCT1 POU domain) (P14859 260-458): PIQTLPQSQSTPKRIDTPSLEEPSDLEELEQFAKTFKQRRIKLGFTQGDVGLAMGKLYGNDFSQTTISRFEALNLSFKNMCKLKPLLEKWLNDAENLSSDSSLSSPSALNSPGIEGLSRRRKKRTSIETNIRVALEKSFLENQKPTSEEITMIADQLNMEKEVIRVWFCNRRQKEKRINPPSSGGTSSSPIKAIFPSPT
Sequence,binding signal (POU1 (OCT1 POU domain)),binding signal (POU2 (OCT2 POU domain)),binding signal [1],binding signal [2]
ATCAGAAG,0.0271 % of ANNNNAAN 8-mers,0.0363 % of ANNNNAAN 8-mers,0.0359 % of ANNNNAAN 8-mers,0.033 % of ANNNNAAN 8-mers
AACGTAAT,0.077 % of ANNNNAAN 8-mers,0.0823 % of ANNNNAAN 8-mers,0.0546 % of ANNNNAAN 8-mers,0.071 % of ANNNNAAN 8-mers
AAAACAAC,0.0362 % of ANNNNAAN 8-mers,0.0345 % of ANNNNAAN 8-mers,0.0609 % of ANNNNAAN 8-mers,0.0462 % of ANNNNAAN 8-mers
ATTAAAAT,0.614 % of ANNNNAAN 8-mers,0.636 % of ANNNNAAN 8-mers,0.228 % of ANNNNAAN 8-mers,0.204 % of ANNNNAAN 8-mers
AGGCAAAG,0.146 % of ANNNNAAN 8-mers,0.0783 % of ANNNNAAN 8-mers,0.258 % of ANNNNAAN 8-mers,0.13 % of ANNNNAAN 8-mers
AGCTGAAA,0.0267 % of ANNNNAAN 8-mers,0.0293 % of ANNNNAAN 8-mers,0.0261 % of ANNNNAAN 8-mers,0.0239 % of ANNNNAAN 8-mers
ATGCAAAG,1.06 % of ANNNNAAN 8-mers,0.831 % of ANNNNAAN 8-mers,2.22 % of ANNNNAAN 8-mers,2.27 % of ANNNNAAN 8-mers
ACCAAAAA,0.0336 % of ANNNNAAN 8-mers,0.0328 % of ANNNNAAN 8-mers,0.0425 % of ANNNNAAN 8-mers,0.0256 % of ANNNNAAN 8-mers
AACCTAAG,0.0256 % of ANNNNAAN 8-mers,0.0213 % of ANNNNAAN 8-mers,0.018 % of ANNNNAAN 8-mers,0.0173 % of ANNNNAAN 8-mers
ATTCCAAT,0.0767 % of ANNNNAAN 8-mers,0.11 % of ANNNNAAN 8-mers,0.057 % of ANNNNAAN 8-mers,0.0751 % of ANNNNAAN 8-mers
AAAGGAAA,0.103 % of ANNNNAAN 8-mers,0.0903 % of ANNNNAAN 8-mers,0.144 % of ANNNNAAN 8-mers,0.0933 % of ANNNNAAN 8-mers
ACCGGAAA,0.0271 % of ANNNNAAN 8-mers,0.0236 % of ANNNNAAN 8-mers,0.0265 % of ANNNNAAN 8-mers,0.0281 % of ANNNNAAN 8-mers
AAGGGAAC,0.0389 % of ANNNNAAN 8-mers,0.0506 % of ANNNNAAN 8-mers,0.0363 % of ANNNNAAN 8-mers,0.0305 % of ANNNNAAN 8-mers
ATTTTAAA,0.198 % of ANNNNAAN 8-mers,0.204 % of ANNNNAAN 8-mers,0.126 % of ANNNNAAN 8-mers,0.103 % of ANNNNAAN 8-mers
